Data reported in the supplement of paper PMC11732987, “Enantioselective OTUD7B fragment discovery through chemoproteomics screening and high-throughput optimisation” (Communications Chemistry, 2025).

Experiments:
Test in all cases: log2 ratio of Biotin-Ahx-Ub-VS probe labelling (fragment/DMSO); higher = less target engagement (more negative = stronger competition), active = hit call of the paper (q ≤ 0.05, log2 ratio ≤ -1)
Conditions in all cases: compound concentration: 200 uM; treatment time: 3 h
USP19 = molecular target: T1, USP19 (UniProt O94966)
T1 sequence (whole entry): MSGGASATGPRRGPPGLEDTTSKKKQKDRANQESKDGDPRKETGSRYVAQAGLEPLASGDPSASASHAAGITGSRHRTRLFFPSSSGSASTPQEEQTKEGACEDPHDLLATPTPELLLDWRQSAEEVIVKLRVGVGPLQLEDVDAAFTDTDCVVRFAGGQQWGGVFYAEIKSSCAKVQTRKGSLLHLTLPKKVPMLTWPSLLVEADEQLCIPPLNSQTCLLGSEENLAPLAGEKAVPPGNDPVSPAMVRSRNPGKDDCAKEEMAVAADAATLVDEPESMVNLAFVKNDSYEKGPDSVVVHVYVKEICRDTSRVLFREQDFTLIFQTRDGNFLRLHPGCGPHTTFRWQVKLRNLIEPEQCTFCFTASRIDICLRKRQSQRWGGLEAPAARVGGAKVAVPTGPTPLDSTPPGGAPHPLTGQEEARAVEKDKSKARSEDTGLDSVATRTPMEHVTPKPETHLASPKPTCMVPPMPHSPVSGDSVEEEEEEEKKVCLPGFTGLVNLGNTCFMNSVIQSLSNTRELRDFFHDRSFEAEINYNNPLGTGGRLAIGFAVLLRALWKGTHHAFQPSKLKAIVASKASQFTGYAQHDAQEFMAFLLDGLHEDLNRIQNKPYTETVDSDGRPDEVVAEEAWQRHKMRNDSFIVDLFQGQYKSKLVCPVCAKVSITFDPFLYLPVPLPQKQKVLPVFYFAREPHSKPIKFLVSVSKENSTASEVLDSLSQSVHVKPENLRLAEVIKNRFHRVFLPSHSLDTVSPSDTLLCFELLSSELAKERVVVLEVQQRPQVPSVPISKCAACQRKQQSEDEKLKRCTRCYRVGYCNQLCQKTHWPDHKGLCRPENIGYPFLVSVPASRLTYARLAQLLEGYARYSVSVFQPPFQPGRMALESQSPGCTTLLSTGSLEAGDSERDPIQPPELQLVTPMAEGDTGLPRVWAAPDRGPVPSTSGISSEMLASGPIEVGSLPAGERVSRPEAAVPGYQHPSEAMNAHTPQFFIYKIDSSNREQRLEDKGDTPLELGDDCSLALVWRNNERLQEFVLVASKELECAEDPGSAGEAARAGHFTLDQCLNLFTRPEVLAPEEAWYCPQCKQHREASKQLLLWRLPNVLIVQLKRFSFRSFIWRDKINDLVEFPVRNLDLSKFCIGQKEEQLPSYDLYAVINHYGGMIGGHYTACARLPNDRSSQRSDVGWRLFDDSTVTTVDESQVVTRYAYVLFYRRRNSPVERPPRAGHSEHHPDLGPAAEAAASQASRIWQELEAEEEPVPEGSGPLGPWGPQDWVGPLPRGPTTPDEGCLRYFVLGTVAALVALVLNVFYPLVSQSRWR
Summary of the method: (§1)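 HEK293T lysate (495 µg per sample, in Tris/CHAPS/IGEPAL buffer with protease inhibitors) was treated in triplicate with fragment at 200 µM or with DMSO for 3 h. It was then treated with Biotin-Ahx-Ub-VS (0.5 µM final) for 1 h. Labelled DUBs were NeutrAvidin-enriched, digested with LysC and trypsin, and run by diaPASEF LC-MS/MS. Spectronaut label-free quantities were global-median-normalised. Values are average log2 ratios fragment/DMSO by unpaired t-test, using proteins with ≥2 unique peptides.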

USP22 = molecular target: T2, USP22 (UniProt Q9UPT9)
T2 sequence (whole entry): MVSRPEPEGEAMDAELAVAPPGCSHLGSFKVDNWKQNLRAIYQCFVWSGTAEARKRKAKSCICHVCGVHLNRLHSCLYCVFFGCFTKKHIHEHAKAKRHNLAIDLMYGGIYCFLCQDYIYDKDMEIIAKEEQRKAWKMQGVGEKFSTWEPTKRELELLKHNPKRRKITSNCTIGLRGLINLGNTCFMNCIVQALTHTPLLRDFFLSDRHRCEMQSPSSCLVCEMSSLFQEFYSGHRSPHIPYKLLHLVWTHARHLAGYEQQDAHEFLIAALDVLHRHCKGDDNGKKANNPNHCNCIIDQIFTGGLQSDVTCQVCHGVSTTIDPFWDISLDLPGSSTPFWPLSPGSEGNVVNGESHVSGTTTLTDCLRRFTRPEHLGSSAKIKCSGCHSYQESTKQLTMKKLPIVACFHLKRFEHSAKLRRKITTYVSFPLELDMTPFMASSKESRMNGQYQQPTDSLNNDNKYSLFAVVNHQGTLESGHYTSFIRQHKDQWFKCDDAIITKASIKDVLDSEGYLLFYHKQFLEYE
Summary of the method: as §1

USP24 = USP24 (UniProt Q9UPU5)
USP24, sequence (Q9UPU5 whole entry): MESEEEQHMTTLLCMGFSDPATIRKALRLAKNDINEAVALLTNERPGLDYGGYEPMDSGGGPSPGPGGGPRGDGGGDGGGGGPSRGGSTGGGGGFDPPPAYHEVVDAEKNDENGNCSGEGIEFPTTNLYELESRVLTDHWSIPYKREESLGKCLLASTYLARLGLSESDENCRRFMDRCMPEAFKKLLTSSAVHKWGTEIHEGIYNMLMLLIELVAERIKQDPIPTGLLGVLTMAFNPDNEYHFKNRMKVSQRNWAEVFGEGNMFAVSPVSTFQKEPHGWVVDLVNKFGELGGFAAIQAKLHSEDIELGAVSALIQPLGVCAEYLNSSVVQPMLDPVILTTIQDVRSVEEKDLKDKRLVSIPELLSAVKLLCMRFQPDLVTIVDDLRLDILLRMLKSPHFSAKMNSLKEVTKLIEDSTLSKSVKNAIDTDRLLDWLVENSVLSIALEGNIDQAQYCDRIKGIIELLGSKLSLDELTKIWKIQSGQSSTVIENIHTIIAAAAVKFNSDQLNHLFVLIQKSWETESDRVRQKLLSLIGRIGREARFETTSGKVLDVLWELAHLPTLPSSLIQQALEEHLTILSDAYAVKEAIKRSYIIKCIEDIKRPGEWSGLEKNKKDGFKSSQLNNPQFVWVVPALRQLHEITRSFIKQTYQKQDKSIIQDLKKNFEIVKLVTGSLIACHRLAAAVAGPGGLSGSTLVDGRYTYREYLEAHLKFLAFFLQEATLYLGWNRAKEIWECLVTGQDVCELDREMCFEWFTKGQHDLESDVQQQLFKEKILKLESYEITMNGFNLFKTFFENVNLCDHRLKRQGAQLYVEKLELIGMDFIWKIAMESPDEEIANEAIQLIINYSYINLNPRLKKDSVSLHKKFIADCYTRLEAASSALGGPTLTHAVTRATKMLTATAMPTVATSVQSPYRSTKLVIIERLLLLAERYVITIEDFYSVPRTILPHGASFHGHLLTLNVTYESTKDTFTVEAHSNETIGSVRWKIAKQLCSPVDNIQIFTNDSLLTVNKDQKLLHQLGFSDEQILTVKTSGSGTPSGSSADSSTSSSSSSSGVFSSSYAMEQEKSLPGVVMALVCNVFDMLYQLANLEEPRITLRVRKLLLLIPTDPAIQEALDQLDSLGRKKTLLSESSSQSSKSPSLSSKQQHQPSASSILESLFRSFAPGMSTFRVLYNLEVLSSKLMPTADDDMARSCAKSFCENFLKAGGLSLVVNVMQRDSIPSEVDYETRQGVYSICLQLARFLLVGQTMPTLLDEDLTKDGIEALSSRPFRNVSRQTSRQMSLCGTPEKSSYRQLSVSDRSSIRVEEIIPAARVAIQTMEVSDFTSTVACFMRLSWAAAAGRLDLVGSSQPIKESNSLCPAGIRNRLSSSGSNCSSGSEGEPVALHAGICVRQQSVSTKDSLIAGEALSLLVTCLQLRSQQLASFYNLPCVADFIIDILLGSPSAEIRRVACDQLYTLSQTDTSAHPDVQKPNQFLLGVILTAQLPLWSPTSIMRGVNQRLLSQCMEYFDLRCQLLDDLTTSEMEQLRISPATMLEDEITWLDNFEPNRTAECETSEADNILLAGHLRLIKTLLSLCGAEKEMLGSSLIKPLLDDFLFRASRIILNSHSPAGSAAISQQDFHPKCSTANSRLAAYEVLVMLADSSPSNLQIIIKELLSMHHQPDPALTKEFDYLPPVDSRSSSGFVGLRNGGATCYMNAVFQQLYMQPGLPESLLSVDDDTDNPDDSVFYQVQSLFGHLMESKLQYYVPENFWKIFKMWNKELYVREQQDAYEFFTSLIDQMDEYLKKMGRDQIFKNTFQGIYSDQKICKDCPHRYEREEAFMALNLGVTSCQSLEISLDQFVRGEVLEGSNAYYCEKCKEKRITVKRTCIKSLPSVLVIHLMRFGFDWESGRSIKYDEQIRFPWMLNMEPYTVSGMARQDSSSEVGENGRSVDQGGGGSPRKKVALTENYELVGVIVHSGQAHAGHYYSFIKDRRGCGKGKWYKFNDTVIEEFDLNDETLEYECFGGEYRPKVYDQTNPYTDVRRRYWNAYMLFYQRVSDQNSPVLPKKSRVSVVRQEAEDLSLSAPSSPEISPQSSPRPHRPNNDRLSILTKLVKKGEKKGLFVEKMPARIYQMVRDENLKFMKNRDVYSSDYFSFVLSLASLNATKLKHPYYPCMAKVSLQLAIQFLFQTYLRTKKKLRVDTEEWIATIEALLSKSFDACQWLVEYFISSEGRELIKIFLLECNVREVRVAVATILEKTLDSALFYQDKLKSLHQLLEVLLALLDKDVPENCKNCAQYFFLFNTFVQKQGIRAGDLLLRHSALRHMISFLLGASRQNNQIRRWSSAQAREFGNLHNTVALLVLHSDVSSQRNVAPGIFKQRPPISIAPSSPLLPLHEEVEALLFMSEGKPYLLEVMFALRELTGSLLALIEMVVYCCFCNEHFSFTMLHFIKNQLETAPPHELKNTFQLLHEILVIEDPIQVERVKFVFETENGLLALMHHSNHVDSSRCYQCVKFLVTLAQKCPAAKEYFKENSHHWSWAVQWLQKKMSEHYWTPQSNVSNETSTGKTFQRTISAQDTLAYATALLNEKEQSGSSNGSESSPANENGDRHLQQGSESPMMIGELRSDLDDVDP
Summary of the method: as §1

USP25 = molecular target: T3, USP25 (UniProt Q9UHP3)
T3 sequence (whole entry): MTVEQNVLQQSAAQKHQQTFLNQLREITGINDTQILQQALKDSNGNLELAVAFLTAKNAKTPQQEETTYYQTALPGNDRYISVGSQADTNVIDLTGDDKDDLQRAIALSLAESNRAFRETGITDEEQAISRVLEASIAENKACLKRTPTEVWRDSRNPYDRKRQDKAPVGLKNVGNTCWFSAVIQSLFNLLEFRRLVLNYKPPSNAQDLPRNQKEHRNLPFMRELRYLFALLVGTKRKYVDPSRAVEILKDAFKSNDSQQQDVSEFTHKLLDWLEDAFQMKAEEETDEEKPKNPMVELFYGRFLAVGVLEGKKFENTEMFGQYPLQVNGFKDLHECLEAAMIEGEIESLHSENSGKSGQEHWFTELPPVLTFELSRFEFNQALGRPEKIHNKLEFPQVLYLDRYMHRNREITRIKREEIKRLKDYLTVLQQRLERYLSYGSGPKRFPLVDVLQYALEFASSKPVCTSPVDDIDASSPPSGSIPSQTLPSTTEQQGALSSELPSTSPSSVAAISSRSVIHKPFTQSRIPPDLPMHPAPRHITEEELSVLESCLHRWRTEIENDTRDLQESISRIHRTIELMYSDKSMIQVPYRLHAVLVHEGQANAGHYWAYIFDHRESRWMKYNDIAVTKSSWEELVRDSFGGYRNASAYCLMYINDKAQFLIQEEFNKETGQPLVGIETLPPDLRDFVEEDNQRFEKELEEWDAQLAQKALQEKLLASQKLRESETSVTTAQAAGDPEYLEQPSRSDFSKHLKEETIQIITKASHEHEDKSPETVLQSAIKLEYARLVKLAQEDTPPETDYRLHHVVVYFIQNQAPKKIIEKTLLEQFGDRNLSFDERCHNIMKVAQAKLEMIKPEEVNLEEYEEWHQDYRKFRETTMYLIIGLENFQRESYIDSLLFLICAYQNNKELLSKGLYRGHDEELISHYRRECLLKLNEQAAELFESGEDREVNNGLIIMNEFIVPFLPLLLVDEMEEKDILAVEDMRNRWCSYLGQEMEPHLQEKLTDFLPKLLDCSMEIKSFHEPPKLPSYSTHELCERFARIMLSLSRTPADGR
Summary of the method: as §1

USP28 = molecular target: T4, USP28 (UniProt Q96RU2)
T4 sequence (whole entry): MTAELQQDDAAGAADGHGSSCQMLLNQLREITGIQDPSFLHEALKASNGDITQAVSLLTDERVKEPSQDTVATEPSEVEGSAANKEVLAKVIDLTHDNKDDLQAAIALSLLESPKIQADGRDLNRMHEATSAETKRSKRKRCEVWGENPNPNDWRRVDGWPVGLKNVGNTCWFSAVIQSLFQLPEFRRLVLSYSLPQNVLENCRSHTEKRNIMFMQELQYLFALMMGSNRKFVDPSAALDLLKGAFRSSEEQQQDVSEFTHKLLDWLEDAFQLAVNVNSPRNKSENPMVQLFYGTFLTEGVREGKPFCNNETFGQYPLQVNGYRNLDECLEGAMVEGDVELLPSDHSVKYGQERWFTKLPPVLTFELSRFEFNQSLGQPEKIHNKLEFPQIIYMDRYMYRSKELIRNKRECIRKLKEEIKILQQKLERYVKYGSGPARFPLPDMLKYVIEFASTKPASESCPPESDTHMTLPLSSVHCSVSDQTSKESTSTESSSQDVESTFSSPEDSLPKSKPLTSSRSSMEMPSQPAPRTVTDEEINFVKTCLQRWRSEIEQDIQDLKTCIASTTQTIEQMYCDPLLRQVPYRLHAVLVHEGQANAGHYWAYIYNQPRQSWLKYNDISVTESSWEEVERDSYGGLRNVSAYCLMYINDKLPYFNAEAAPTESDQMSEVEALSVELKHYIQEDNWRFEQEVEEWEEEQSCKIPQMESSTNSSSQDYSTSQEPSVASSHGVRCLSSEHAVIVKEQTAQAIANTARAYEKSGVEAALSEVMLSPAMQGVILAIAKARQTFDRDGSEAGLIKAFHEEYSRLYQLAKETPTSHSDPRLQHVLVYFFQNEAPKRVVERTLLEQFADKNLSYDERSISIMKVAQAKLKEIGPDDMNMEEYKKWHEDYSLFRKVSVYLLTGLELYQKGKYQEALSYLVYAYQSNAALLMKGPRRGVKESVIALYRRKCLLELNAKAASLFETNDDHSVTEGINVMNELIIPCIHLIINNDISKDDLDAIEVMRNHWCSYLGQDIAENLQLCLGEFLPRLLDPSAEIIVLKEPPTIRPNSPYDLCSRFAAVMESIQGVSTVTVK
Summary of the method: as §1

Measured: log2 ratio of Biotin-Ahx-Ub-VS probe labelling

O=C(CCl)N1CCOC2(CCC2)C1
inactive: USP19 0.0251 | USP22 0.184 | USP24 -0.0132 | USP25 -0.216 | USP28 -0.0963
